Peg3 prom inh – Peg3 promoter-driven luciferase inhibitors, primary screen, cell-based, HeLa, luciferase luminescence; hit rate 1.7% among 360,000; HeLa PEG-Prom luciferase reporter, overnight; inhibition, % at 20 µM;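 active means inhibition of at least 50% at 20 µM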
HIF-2a block – HIF-2a reporter inhibitors, primary screen, luminescence, 786-0 RCC cells; 786-0 RCC cells HIF-2a reporter, luciferase luminescence, overnight; inhibition, % at 18.8 µM; hit rate 0.72% among 360,000;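 active means inhibition of the luminescence signal of 40% or more relative to plate controls, in a single-dose primary screen at 18.75 µM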
Mdm2 MdmX PPI – inhibitors of human Mdm2-MdmX association, primary screen, cell-based, luminescence, split luciferase, SaOS-2, uHTS | Protein Mdm4 (Homo sapiens) + E3 ubiquitin-protein ligase Mdm2 (Homo sapiens), … | SaOS-2 split-luciferase Mdm2/MdmX complementation | inhibition, % at 8 µM | hit rate 3% among 330,000;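 active means inhibition of at least 50% at 8 µM in the primary screen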
Target sequence (O15151 whole entry, looked up): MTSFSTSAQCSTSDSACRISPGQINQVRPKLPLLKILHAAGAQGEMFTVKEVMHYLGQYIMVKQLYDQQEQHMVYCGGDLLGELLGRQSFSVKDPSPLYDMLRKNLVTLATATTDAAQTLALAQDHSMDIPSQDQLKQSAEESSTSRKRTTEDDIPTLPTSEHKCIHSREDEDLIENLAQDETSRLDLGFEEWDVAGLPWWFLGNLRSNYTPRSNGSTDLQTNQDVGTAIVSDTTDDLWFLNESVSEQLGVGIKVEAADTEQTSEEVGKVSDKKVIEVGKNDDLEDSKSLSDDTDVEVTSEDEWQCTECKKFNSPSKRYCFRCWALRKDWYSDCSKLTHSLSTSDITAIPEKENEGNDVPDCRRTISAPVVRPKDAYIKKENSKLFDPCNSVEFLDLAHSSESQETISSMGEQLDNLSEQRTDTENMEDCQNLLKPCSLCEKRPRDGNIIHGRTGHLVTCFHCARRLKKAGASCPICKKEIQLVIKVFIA
Target sequence (Q00987 whole entry, looked up): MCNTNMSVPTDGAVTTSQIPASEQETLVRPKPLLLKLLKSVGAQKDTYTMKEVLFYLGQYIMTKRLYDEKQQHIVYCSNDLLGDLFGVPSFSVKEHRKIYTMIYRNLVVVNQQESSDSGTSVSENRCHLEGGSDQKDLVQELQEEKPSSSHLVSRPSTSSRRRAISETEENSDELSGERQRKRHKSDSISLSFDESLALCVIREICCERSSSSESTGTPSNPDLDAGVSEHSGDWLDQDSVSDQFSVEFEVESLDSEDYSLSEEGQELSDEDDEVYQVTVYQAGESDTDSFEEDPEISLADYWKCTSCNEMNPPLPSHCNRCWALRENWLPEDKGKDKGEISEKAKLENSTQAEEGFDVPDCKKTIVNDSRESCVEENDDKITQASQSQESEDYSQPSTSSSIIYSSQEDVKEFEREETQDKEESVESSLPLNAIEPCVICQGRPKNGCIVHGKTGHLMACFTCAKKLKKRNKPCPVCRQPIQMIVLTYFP
ABHD5 PLIN5 PPI – ABHD5-PLIN5 interaction inhibitors, primary screen, cell lysate, split luciferase complementation, luminescence | inhibition, % at 4 µM | Perilipin-5 (Homo sapiens) + 1-acylglycerol-3-phosphate O-acyltransferase ABHD5 (Homo … | Split G. princeps luciferase complementation, 4 h | hit rate 0.78% among 360,000;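 active means inhibition above the mean inhibition across every tested compound plus 3 SD, cut at about 22% in these data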
KKLEB tox – cytotoxicity in KKLEB CF airway cells, primary screen, cytotoxicity control for CF NF-kB inhibitor project, cell-based, uHTS, fluorescence assay plates; KKLEB CF airway cells viability, ATPlite luminescence, overnight; stronger effect = lower value; cells stimulated with P. aeruginosa culture filtrate; activity change (cytotoxicity), % at 5 µM; hit rate 0.36% among 360,000; AID 602141, 2011;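 active means corrected activity change at or below -50% at 5 µM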
CF NFkB inh – inhibitors of PAF-induced NF-kB signaling, primary screen, cell-based, GFP fluorescence, uHTS; KKLEB NF-kB-GFP reporter, GFP fluorescence overnight; inhibition, % at 5 µM; hit rate 0.86% among 360,000; AID 588850, 2011;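 active means at least 50% inhibition at 5 µM, scaled per plate between neutral and stimulator controls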;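 further: PAF is a Pseudomonas aeruginosa culture filtrate used as stimulus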
Mdm2-MdmX conf – Mdm2-MdmX complex disruptors, retested hits, confirmation, luminescence, single concentration; shares compounds with Mdm2 MdmX PPI; inhibition, % at 8 µM; AID 489028, 2010; Mdm2-MdmX binding, luminescent assay; hit rate 55% among 10,000; in the data active means inhibition above about 40%
FLuc counter – full-length luciferase signal inhibition, confirmation, counter-screen for Mdm2/MdmX interaction inhibitor project, cell-based, single concentration, SaOS-2 | shares compounds with Mdm2 MdmX PPI | SaOS-2 full-length luciferase counterscreen, luminescence | inhibition, % at 8 µM | hit rate 77% among 6,200;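 active means mean inhibition at 8 µM reaching about 37%, which flags the compound as non-specific, limit read from the data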;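 further: p53-null SaOS-2 cells with luciferase driven by a doxycycline-inducible promoter; compound on cells about two nights before reading with doxycycline added after day one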
Hits are given with their value; – = inactive; · = no result given. Hits are enriched below; roughly 4.6% of the tested compounds scored in any of these assays.

SMILES	Peg3 prom inh	HIF-2a block	Mdm2 MdmX PPI	ABHD5 PLIN5 PPI	KKLEB tox	CF NFkB inh	Mdm2-MdmX conf	FLuc counter
Cc1cc(C)cc(NC(=S)N2CCC(NC(=O)C3CC3)CC2)c1	–	–	–	–	–	–	·	·
CCOC(=O)NC(NC(=S)Nc1ccc(OC)cc1)C(Cl)(Cl)Cl (stereo not drawn)	–	–	–	–	–	–	·	·
COc1ccc(CNC(=O)CCC(=O)N2CCN(S(=O)(=O)c3cc([N+](=O)[O-])ccc3C)CC2)cc1	–	–	–	–	–	–	·	·
CNc1ccc(-c2cccc(CO)c2)cn1	–	–	·	–	–	–	·	·
Cc1sc2ncnc(N3CCC(C(=O)Nc4ccccc4C(C)(C)C)CC3)c2c1C	–	–	51	–	–	68	60	–
COc1ccc(C(=O)NNC(=O)c2ccc3ccccc3n2)cc1	–	–	63	–	–	–	53	53
CCn1c2ccccc2c2cc(CNCc3ccc(OC)cc3OC)ccc21	114	–	100	–	–	–	60	54
CCOc1ccc(Oc2nc(NCC(C)C)nc(OC)n2)nn1	–	–	–	–	–	–	·	·
Cc1cc(C(=O)Nc2c(C)nn(Cc3c(Cl)cccc3Cl)c2C)no1	–	–	–	–	–	–	·	·
O=C1Nc2ccccc2-n2nnnc2C1N1CCN(c2ccc(C(F)(F)F)cc2[N+](=O)[O-])CC1 (stereo not drawn)	·	–	·	–	·	·	·	·
Cc1cc(C)c(S(=O)(=O)c2ccccc2)c(OC(=O)c2c(Cl)cc(Cl)cc2Cl)n1	–	–	52	–	–	–	–	·
CCOC(=O)c1c(NC(=O)CSc2ncccn2)sc2c1CC(C)(C)NC2(C)C	–	–	–	–	–	–	·	·
CCNc1nc(NC(C)CC)nc(Oc2ccc(OCC)nn2)n1 (stereo not drawn)	–	–	54.2	–	–	–	–	·
COC(=O)c1ccc(Nc2cc(C)nc3ccccc23)cc1	–	–	100	–	–	–	65	52
O=c1cnc2ccccc2n1Cc1ccccc1C(F)(F)F	–	–	–	–	–	–	·	·
Cc1nn(Cc2c(Cl)cccc2Cl)c(C)c1NC(=O)c1cc(C(C)C)on1	–	–	78.8	–	–	–	62.4	53.8
CCN(CC)S(=O)(=O)c1cc(NC(=O)C2CCN(c3ncnc4sc(C)c(C)c34)CC2)ccc1Cl	67.2	–	90.0	–	–	–	60.4	48.9
COc1ccc(NC(=O)c2cccc([N+](=O)[O-])c2)cc1	–	–	–	–	–	–	·	·
Cn1c(=O)c2[nH]c(N3CCN(c4ccccc4)CC3)nc2n(C)c1=O	–	–	67	–	–	–	–	67
COc1ccc(CN(C)CC(O)COC(c2ccc(OC)cc2)c2ccc(OC)cc2)cc1 (stereo not drawn)	–	–	–	–	–	–	·	·
CCCc1ccc(S(=O)(=O)N2CCN(C(C)C(=O)NCc3ccccc3)CC2)cc1 (stereo not drawn)	–	–	–	–	–	–	·	·
CCOc1ccc(C(=O)Nc2cc(C)c3c(=O)oc4ccccc4c3n2)cc1	–	–	65	–	–	–	–	·
CN(CC(=O)Nc1cc(Cl)cc(Cl)c1)Cc1cccs1	–	–	–	–	–	–	·	·
Cc1ccc(-c2nc3sc(C(N)=O)c(N)c3c3c2CCCC3)cc1	–	–	–	–	–	–	·	·
Cc1ccc(Nc2nc(NCCO)c3ccccc3n2)cc1C	54	–	55	–	–	–	–	·
SMILES	Peg3 prom inh	HIF-2a block	Mdm2 MdmX PPI	ABHD5 PLIN5 PPI	KKLEB tox	CF NFkB inh	Mdm2-MdmX conf	FLuc counter
C/C=C(\C)C(=O)OC1CC(C)(C)C[C@H]2C3=CC[C@@H]4[C@@]5(C)CCC(O[C@@H]6O[C@@H](C(=O)O)[C@@H](O)C(O[C@@H]7OC[C@H](O)[C@@H](O)[C@@H]7O[C@@H]7OC(CO)C(O)[C@@H](O)[C@@H]7O)C6O[C@@H]6OC(CO)C(O)C(O)C6O)[C@@](C)(CO)[C@@H]5CC[C@]4(C)[C@]3(C)CC(O)[C@@]12CO (stereo partly drawn)	60	–	55	–	–	–	–	48
Fc1ccc(Oc2nc(-c3ccccc3)nnc2C(F)(F)F)cc1	–	–	–	–	–	–	·	·
Cc1cccc(CN2C(=O)/C(=C\c3ccc(C(=O)NCCCN4CCN(C)CC4)cc3)Oc3ccccc32)c1	87	–	100	–	–	–	56	36
CCN(C[C@H]1N[C@@](C)(C(=O)OC)[C@H]2C(=O)N(C)C(=O)[C@@H]12)C(=O)Nc1ccc(OC)cc1	–	–	–	–	–	–	·	·
O=C1CC(c2ccccc2F)c2cc3c(cc2N1)CCC3 (stereo not drawn)	–	–	58	–	–	–	58	57
COc1ccc(OC)c(Nc2nc(N)c([N+](=O)[O-])c(NCc3ccccc3)n2)c1	–	–	85	–	–	–	–	·
COc1ccc(OC)c(Nc2nc(N)c([N+](=O)[O-])c(NC3CCCCC3)n2)c1	–	–	–	–	–	–	·	·
Cc1cc(C)c(S(=O)(=O)c2ccccc2)c(OC(=O)c2c(F)cccc2F)n1	–	–	–	–	–	–	·	·
O=C(COC(=O)c1nc(Cl)ccc1Cl)c1ccc[nH]1	–	–	–	–	–	–	·	·
Cc1cccc(S(=O)(=O)N2C[C@@H](O)COC[C@@H]3O[C@H](CC(=O)NCCCN4CCOCC4)CC[C@H]32)c1	·	–	·	–	·	·	·	·
COc1ccc(C(=O)N2CCc3ccccc3C2)cc1S(=O)(=O)N1CCCC1	–	–	·	–	–	–	·	·
CN1C[C@H](C(=O)N[C@]2(C)O[C@@]3(O)[C@@H]4CCCN4C(=O)[C@H](Cc4ccccc4)N3C2=O)CC2c3cccc4[nH]cc(c34)C[C@H]21 (stereo partly drawn)	–	–	–	–	–	–	·	·
O=C(OCc1c(-c2ccccc2)ncc2ccccc12)c1ccc(C(F)(F)F)cc1	–	–	78	–	–	–	–	·
Cc1nc([N+](=O)[O-])cn1Cc1cccc([N+](=O)[O-])c1	–	–	–	–	–	–	·	·
NS(=O)(=O)c1ccc2nc(NC(=O)c3ccc4c(c3)OCCO4)sc2c1	–	–	76	–	–	–	–	·

Screening results as filed in PubChem BioAssay.
